# According to PubChem BioAssay AID1159577 (Broad Institute, 2015):
# In all, about 1,300 compounds went through this assay and about 240 (18%) were called active. Roughly 8% stayed inconclusive and do not appear here. The rule behind the calls is not given here. Only a sample is shown. Results with a measured potency or affinity are listed apart.
# Assay: HepG2 cell cytotoxicity, dose response, cytotoxicity control, cherry-picked samples (AID 1159577)
# Conditions: HepG2 cytotoxicity counterscreen, plate reader; series mostly up to 19.5 µM
row,Structure (SMILES),outcome
1,O=C(C[C@H]1C=C[C@H](NC(=O)Cc2ccccn2)[C@H](CO)O1)NCCc1ccccc1,inactive
2,C[C@H]1CN([C@@H](C)CO)S(=O)(=O)c2ccc(C#Cc3ccccc3)cc2O[C@@H]1CN(C)C(=O)C1CC1,inactive
3,O=C(C[C@H]1C=C[C@@H](NC(=O)Nc2ccccc2F)[C@H](CO)O1)NCc1ccc(-c2ccccc2)cc1,inactive
4,OC[C@@H]1Nc2ccc(C#Cc3cccc(F)c3)cc2[C@@H]2NCC[C@H]12,inactive
5,O=C(c1ccccc1F)N1CC[C@H]2[C@H](CO)Nc3ccc(C#Cc4ccc(F)cc4)cc3[C@H]21,inactive
6,O=C(c1cccc(F)c1)N1CC[C@H]2[C@H](CO)Nc3ccc(C#Cc4cccc(F)c4)cc3[C@H]21,inactive
7,COc1ccccc1C#Cc1ccc2c(c1)[C@H]1NCC[C@H]1[C@@H](CO)N2,inactive
8,COc1ccc(CN2C[C@@H](C)[C@H](OC)CN(C)C(=O)c3ccc(NC(=O)c4nc5ccccc5s4)cc3OC[C@H]2C)cc1,inactive
9,CCCN(C)C[C@@H]1Oc2cc(C#Cc3ccccc3)ccc2S(=O)(=O)N([C@@H](C)CO)C[C@@H]1C,inactive
10,COc1cccc(NC(=O)N2[C@@H](CO)[C@H](c3ccccc3)[C@@H]2CNCC(C)C)c1,inactive
11,O=C(c1cccc(F)c1)N1CC(=O)N2[C@H](CO)[C@H](c3ccc(-c4cccnc4)cc3)[C@H]2C1,inactive
12,CO[C@H]1CN(C)C(=O)c2cc(NC(=O)c3cc(C)on3)ccc2OC[C@H](C)N(C(=O)C2CC2)C[C@H]1C,inactive
13,COc1ccc2c3c(n(C)c2c1)[C@@H](CO)N(C(=O)C1CC1)CC31CN(C(=O)Nc2cccc(F)c2)C1,inactive
14,C[C@H](CO)N1C[C@H](C)[C@@H](CN(C)C(=O)c2ccccc2F)Oc2ncc(C#Cc3cccc(F)c3)cc2C1=O,inactive
15,COCC#Cc1ccc([C@H]2[C@H](CO)N3C(=O)CN(C(=O)CN4CCOCC4)C[C@@H]23)cc1,inactive
16,COc1ccc(C#Cc2ccc3c(c2)[C@@H]2[C@@H](CCN2C(=O)C2CCCC2)[C@H](CO)N3)cc1,inactive
17,CC(C)(C)[S@@](=O)N1Cc2cc(C(=O)NCCN3CCCCC3)nc(-c3cccc(-c4ccc(C#N)cc4)c3)c2[C@H]1CCO,inactive
18,CN1CCN(C(=O)C[C@H]2C[C@@H]3c4cc(NC(=O)Nc5ccc(C(F)(F)F)cc5)ccc4O[C@@H]3[C@@H](CO)O2)CC1,inactive
19,COCC(=O)N1CC2(C1)CN(C(=O)CN1CCOCC1)[C@@H](CO)c1c2c2ccc(OC)cc2n1C,inactive
20,CCCN(C)C[C@H]1Oc2cc(C#Cc3cccnc3)ccc2S(=O)(=O)N([C@H](C)CO)C[C@H]1C,inactive
21,CO[C@H]1CN(C)C(=O)c2ccc(NC(=O)CC(F)(F)F)cc2OC[C@@H](C)N(CC2CC2)C[C@H]1C,inactive
22,CCCC#Cc1ccc2c(c1)O[C@H](CN(C)C(=O)Nc1ccc(OC)cc1)[C@H](C)CN([C@H](C)CO)S2(=O)=O,inactive
23,N#Cc1ccc(-c2ccc3c(c2)[C@@H]2[C@@H](CCN2C(=O)C2CCC2)[C@@H](CO)N3)cc1,inactive
24,COc1ccc2c3c([nH]c2c1)[C@@H](CO)N(C(C)=O)CC31CN(C(=O)CN2CCOCC2)C1,inactive

row,Structure (SMILES),outcome
1,COc1ccc(CN2CC3(CN(C(C)=O)C3)c3c([nH]c4cc(OC)ccc34)[C@@H]2CO)cc1,inactive
2,COc1ccc2c3c([nH]c2c1)[C@@H](CO)N(C(=O)CN(C)C)CC31CCN(CC2CCCCC2)CC1,inactive
3,COc1ccc(CN2CC3(C2)CN(Cc2ccc4c(c2)OCO4)[C@H](CO)c2[nH]c4cc(OC)ccc4c23)cc1,inactive
4,CO[C@H]1CN(C)C(=O)c2cc(NC(=O)c3ccccc3F)ccc2OC[C@H](C)N(C)C[C@H]1C,inactive
5,COc1ccccc1CNC(=O)C[C@H]1C[C@@H]2c3cc(NC(=O)Nc4ccc(C(F)(F)F)cc4)ccc3O[C@@H]2[C@H](CO)O1,inactive
6,C[C@H]1CN([C@@H](C)CO)C(=O)Cc2cc(NC(=O)CCC(F)(F)F)ccc2O[C@H]1CN(C)S(C)(=O)=O,inactive
7,COc1ccccc1C#Cc1ccc2c(c1)[C@H]1[C@H](CCN1C(=O)CN1CCOCC1)[C@@H](CO)N2,inactive
8,CO[C@@H]1CN(C)C(=O)c2ccc(NC(=O)Nc3ccccc3F)cc2OC[C@@H](C)N(CC2CC2)C[C@H]1C,inactive
9,C[C@H](CO)N1C[C@H](C)[C@H](CN(C)C(=O)Cc2ccncc2)Oc2cc(C#CC3CCCC3)ccc2S1(=O)=O,inactive
10,COc1ccc(CN2C[C@@H](C)[C@@H](OC)CN(C)C(=O)c3cc(NC(=O)c4nc5ccccc5s4)ccc3OC[C@H]2C)cc1,inactive
11,CCCN(C)C[C@@H]1Oc2cc(C#Cc3ccncc3)ccc2S(=O)(=O)N([C@H](C)CO)C[C@@H]1C,inactive
12,COc1ccc(NC(=O)N(C)C[C@@H]2Oc3cc(-c4ccc(C)cc4)ccc3S(=O)(=O)N([C@H](C)CO)C[C@H]2C)cc1,inactive
13,CCS(=O)(=O)N1CCCCN2[C@H](CO)[C@H](c3ccc(C#Cc4ccccc4OC)cc3)[C@@H]2C1,inactive
14,CCC(=O)Nc1ccc2c(c1)OC[C@@H](C)N(Cc1cccc(F)c1)C[C@@H](C)[C@H](OC)CN(C)C2=O,inactive
15,CCCNC(=O)Nc1ccc2c(c1)OC[C@@H](C)N(Cc1ccccc1)C[C@@H](C)[C@H](OC)CN(C)C2=O,inactive
16,COCC(=O)N1[C@H](C#N)[C@@H](c2ccccc2C2=CCCC2)[C@@H]1CO,inactive
17,COc1ccc2c3c(n(C)c2c1)[C@H](CO)N(C(=O)Nc1ccc(F)cc1)CC31CN(C(=O)c2ccc3c(c2)OCO3)C1,inactive
18,C[C@@H]1CN([C@H](C)CO)C(=O)c2ccccc2-c2ccccc2CO[C@H]1CN(C)C(=O)Nc1cccc(C(F)(F)F)c1,inactive
19,C[C@H]1CN([C@@H](C)CO)C(=O)c2ccccc2-c2ccccc2CO[C@H]1CN(C)Cc1ccc(Oc2ccccc2)cc1,inactive
20,C[C@@H]1CN([C@H](C)CO)C(=O)c2ccccc2-c2ccccc2CO[C@@H]1CN(C)Cc1ccc(C(F)(F)F)cc1,inactive
21,C[C@H]1CN([C@@H](C)CO)C(=O)c2ccccc2-c2ccccc2CO[C@H]1CN(C)Cc1ccc(-c2ccccc2)cc1,inactive
22,C[C@@H]1CN([C@@H](C)CO)C(=O)c2ccccc2-c2ccccc2CO[C@H]1CN(C)C(=O)Nc1cccc(C(F)(F)F)c1,inactive
23,C[C@H]1CN([C@@H](C)CO)C(=O)c2ccccc2-c2ccccc2CO[C@H]1CN(C)Cc1cccc(C(F)(F)F)c1,inactive
24,C[C@H](CO)N1C[C@H](C)[C@H](CN(C)C(=O)Nc2ccc(N3CCCCC3)cc2)OCc2cnnn2CCCC1=O,inactive

row,Structure (SMILES),outcome
1,CCCC(=O)N1CC2(C1)CN(Cc1ccccc1F)[C@H](CO)c1c2c2ccc(OC)cc2n1C,inactive
2,COc1ccc2c3c([nH]c2c1)[C@@H](CO)N(Cc1cccc(Cl)c1)CC31CCN(C(C)=O)CC1,inactive
3,CN(C)c1ccc2c(c1)[C@@H]1C[C@H](CC(=O)N3CCc4ccccc4C3)O[C@@H](CO)[C@@H]1O2,inactive
4,CO[C@@H]1CN(C)C(=O)c2ccc(NC(=O)NC3CCCCC3)cc2OC[C@@H](C)N(CCc2ccccc2)C[C@H]1C,inactive
5,O=C(Nc1ccc(F)cc1)N1C[C@H]2[C@@H](c3ccccc31)[C@@H](CO)N2Cc1cocn1,inactive
6,COc1ccc(NC(=O)N2CC3(C2)CN(C(=O)C2CCC2)[C@H](CO)c2c3c3ccc(OC)cc3n2C)cc1,inactive
7,C/C=C/c1ccccc1[C@H]1[C@@H](C#N)N(C(=O)NC2CCCC2)[C@H]1CO,inactive
8,COc1ccc(-c2ccc3c(c2)[C@H]2[C@H](CCN2C(=O)NC2CCCC2)[C@H](CO)N3C)cc1,inactive
9,COc1ccc(-c2ccc3c(c2)[C@H]2[C@H](CCN2C(=O)C2CCCC2)[C@H](CO)N3C)cc1,inactive
10,O=C(c1ccc(F)cc1)N1CC(=O)N2[C@H](C1)[C@@H](c1ccc(-c3cccnc3)cc1)[C@@H]2CO,inactive
11,CCCNC(=O)Nc1ccc2c(c1)C(=O)N(C)C[C@H](OC)[C@@H](C)CN(C(=O)C1CCOCC1)[C@H](C)CO2,inactive
12,CO[C@@H]1CN(C)C(=O)c2ccc(NC(=O)Nc3ccccc3F)cc2OC[C@@H](C)N(Cc2ccccc2F)C[C@H]1C,inactive
13,Cc1ccccc1S(=O)(=O)N1CC(=O)N2[C@H](CO)[C@H](c3ccc(C#CC4CC4)cc3)[C@@H]2C1,inactive
14,O=C1CN(S(=O)(=O)c2ccccc2)C[C@@H]2[C@H](c3ccc(C#CCc4ccccc4)cc3)[C@@H](CO)N12,inactive
15,Cc1ccccc1S(=O)(=O)N1CC(=O)N2[C@H](CO)[C@H](c3ccc(C#CCC4CCCC4)cc3)[C@H]2C1,inactive
16,O=C1CN(S(=O)(=O)c2ccccc2)C[C@H]2[C@H](c3ccc(C#CCc4ccccc4)cc3)[C@@H](CO)N12,inactive
17,C[C@@H]1CN([C@@H](C)CO)C(=O)c2cccc(NC(=O)c3nc4ccccc4s3)c2O[C@H]1CN(C)C(=O)Nc1ccc2c(c1)OCO2,inactive
18,CCNC(=O)c1cc2c(c(-c3cccc(-c4cc5ccccc5o4)c3)n1)[C@@H](CCO)N(C(=O)NC(C)C)C2,inactive
19,CC(C)(C)[S@](=O)N1Cc2cc(C(=O)NCCN3CCCCC3)nc(-c3cccc(-c4ccc(C#N)cc4)c3)c2[C@@H]1CCO,inactive
20,COc1ccccc1S(=O)(=O)N(C)C[C@@H]1Oc2cc(/C=C/c3ccccc3)ccc2S(=O)(=O)N([C@H](C)CO)C[C@H]1C,inactive
21,O=C(c1ccccc1F)N1CC(=O)N2[C@H](CO)[C@H](c3ccc(-c4cccnc4)cc3)[C@H]2C1,inactive
22,C[C@@H]1CN([C@@H](C)CO)C(=O)c2cccc(NC(=O)c3nc4ccccc4s3)c2O[C@H]1CN(C)C(=O)Nc1ccc(C(F)(F)F)cc1,inactive
